Among the data in the OligoGym collection are sensor-assay potency score (higher = more potent) values, retold here.
Further: reference of the scale not given here.

The target in one test is GPX2. Nature of the test: pooled miR-30 sensor sort-seq; sequence = guide strand. The note with it: shRNA.
As for TATGAGGAACTTCTCAAAGTTC, the sensor-assay potency score (higher = more potent) was -1.27. On the same count and under the same terms, with TTGATGGTTGGGAAGGTGCGGC the figure was -0.796. Still for that read-out and setting: for TTGCAGCTCGTTGAGCTGGGTG the value was -0.963; for TTTTGGACAAGGGTGAAGGTGG, -0.672; for TTGATGTCAGGCTCAATGTTGA, -0.614.

A further test concerns the target GRAMD1B. The test is described as above. The note with it: shRNA.
As for TTGGTCTCTATGCTGCTCTTGG, the sensor-assay potency score (higher = more potent) was -0.389. Still for that read-out and setting: for TTGTGTAGAAGTAGTCATGGTA the value was 0.548; for TTTTTGGAGCTCAGTATCGTGG, -1.12; for TAACACATTATACCAACTCTGG, -0.853.

For the sequence TTGTCTGTGCATCTCAGCCAAA, the sensor-assay potency score (higher = more potent) was -1.36. For TTCTTGGAGCCTTAGACCCTGC, the sensor-assay potency score (higher = more potent) is -0.896. For TTGTCATTGAAGTCCAGTGAAG, the sensor-assay potency score (higher = more potent) is -1.36. On the same count and under the same terms, for AACATCATCATATATGTCCTAT the value was -0.649; for TATCGTGGTACTTTTGTTGGGA, 0.623; for TTTTCTTCACTTTCCGACGTGT, 0.0883. Take TTGTAGAAGAGCATCATGTTAA: the sensor-assay potency score (higher = more potent) was -0.883. On the same count and under the same terms, with TACATGGTCTGTGTCTCCCTGA the figure was 0.155.
